The results in this text go back to PubChem BioAssay AID1259421 (Broad Institute, 2018).

Where “and” joins values, the source holds several entries; their conditions need not be identical. Equal values may be shown once. In all, about 6,400 compounds went through this assay and about 610 (9.5%) were called active. This is one part of a sample in which actives are shown more often than they occur. No stated cut-off is given here; in the data, active means activity change below about -70%; inconclusive means no clear call, values can overlap the other calls; inactive means above that. More than one record can exist for a structure, and the calls need not agree.

This assay in a line: Toxoplasma gondii ME49Luc growth in HeLa cells, luciferase, no IFN-y, primary screen (AID 1259421). Particulars: T. gondii ME49Luc in HeLa, 72 h, stronger effect = lower value, concentration not given here.
Take `Cc1cc(=O)c2c(O)c3c(O)cc(O)c4c5c(O)cc(O)c6c(O)c7c(=O)cc(C)c8c1c2c(c34)c(c65)c78`: the activity change, negative = inhibition is -7.43% (inactive).
The same measure for `O=C(O)CN1C(=O)c2cccc3cccc(c23)C1=O`: 4.44% (inactive) and 1.05% (inactive).
The same measure for `CN(Cc1ccccc1)Cc1ccccc1`: 16.3% (inactive); for `COc1cc2ncnc(Nc3ccc(Cl)cc3F)c2cc1OC`: -68.4% (inactive) and -67% (inactive).
For `COc1c/c(=C2\C=c3ccccc3=N2)[nH]/c1=C\c1[nH]c(C)cc1C` the value was -83.5% (active); for `Cn1cc(-c2[nH]c3cc(NC(=O)[C@H](N)C4CCCCC4)cc4c3c2C=NNC4=O)cn1`, -91.8% (active) and -59.2% (inactive).
On to `CC(=O)OCC(=O)[C@@]1(O)CCC2C3CCC4=CC(=O)C=CC4(C)C3[C@@H](O)C[C@@]21C` (some centres undefined), for which the activity change, negative = inhibition was 1.73% (inactive).
For `CN1CCN(C2=Cc3ccccc3Oc3ccc(Cl)cc32)CC1` the value was -2.4% (inactive) and 14.5% (inactive); for `O=C(O)c1ccc(N2C(=O)/C(=C/c3ccc(-c4ccc([N+](=O)[O-])cc4)o3)C=C2c2ccccc2)cc1`, 14.9% (inactive).
For `COc1ccc(C(=O)NCc2cccnc2)cc1C(=O)NCc1cccnc1` the value was 7.12% (inactive); for `Cc1ccc(OCC(O)C(C)NC(C)C)c2c1CCC2` (centres undefined), 14.3% (inactive).
Take `CCc1ccc(C(=O)C(C)CN2CCCCC2)cc1` (centres undefined): the activity change, negative = inhibition is 8.8% (inactive) and 14.4% (inactive).
`CC/C=C\C/C=C\C/C=C\C/C=C\C/C=C\CCCC(=O)O`: the activity change, negative = inhibition is 2.92% (inactive).
For `CC(C)(O)CC[C@@H](O)[C@](C)(O)C1CC[C@@]2(O)C3=CC(=O)C4C[C@@H](O)[C@@H](O)C[C@]4(C)C3CC[C@]12C` (some centres undefined) the value was 12.6% (inactive); for `CCOC(=O)C12CC1/C(=N/O)c1ccccc1O2` (centres undefined), 10.1% (inactive); for `COc1ccc2c(c1OC)C(=O)OC2[C@H]1c2c(cc3c(c2OC)OCO3)CCN1C` (some centres undefined), 10.4% (inactive).
Consider `O=c1c(-c2ccc(O)cc2)coc2c([C@@H]3O[C@H](CO)[C@@H](O)[C@H](O)[C@H]3O)c(O)ccc12`, for which the activity change, negative = inhibition is -0.619% (inactive).
The same measure for `NC1(C(=O)N[C@@H](CCO)c2ccc(Cl)cc2)CCN(c2ncnc3[nH]ccc23)CC1`: 9.43% (inactive); for `CCCCCCCCCCCCCCCCn1cc[n+](Cc2ccccc2)c1C`: -85.6% (active).
For `CC(=O)N(O)[C@@H]1c2cc(C#N)ccc2OC(C)(C)[C@H]1O`, the activity change, negative = inhibition is -86% (active) and 7.72% (inactive).
Turning to `OCc1c[nH]c2ccccc12`, the activity change, negative = inhibition was 2.87% (inactive) and 57.8% (inactive).
Regarding `COC(=O)[C@@]12OC[C@]34[C@H]([C@@H](O)[C@@H]1O)[C@@]1(C)CC(=O)C(=O)C(C)[C@@H]1C[C@H]3OC(=O)[C@H](OC(=O)/C=C(\C)C(C)C)[C@@H]24` (some centres undefined), the activity change, negative = inhibition was -83.7% (active).
The same measure for `CCCCCCCC(=O)OCC(COC(=O)CCCCCCC)OC(=O)CCCCCCC`: 13.9% (inactive); for `CCCCC[C@H](O)/C=C/[C@@H]1[C@H]2C/C(=C/CCCC(=O)O)O[C@H]2C[C@H]1O`: 13.9% (inactive); for `C#C[C@]1(O)CCC2C3CCC4=C(CCC(=O)C4)C3CC[C@@]21C` (some centres undefined): -83.2% (active).
Take `COC(=O)C1=C(C)NC(C)=C(C(=O)OC/C=C/c2ccccc2)C1c1cccc([N+](=O)[O-])c1` (centres undefined): the activity change, negative = inhibition is -14.8% (inactive).
The same measure for `Nc1cc2ncnc(Nc3cccc(Br)c3)c2cc1N`: 4.16% (inactive).
On to `CN(C)CC/C=C1\c2ccccc2Sc2ccc(Cl)cc21`, for which the activity change, negative = inhibition is -58.2% (inactive).
For the compound `O=C(O)C[C@H](O)C[C@H](O)/C=C/c1c(C2CC2)nc2ccccc2c1-c1ccc(F)cc1`, the activity change, negative = inhibition is -31.6% (inactive) and 2.61% (inactive).
For `O=C(O)c1cc(=O)c2ccc(Cl)cc2[nH]1` the value was 9.46% (inactive) and -2.93% (inactive); for `C[C@@H]1C(=O)O[C@H]2[C@H](O)C34[C@H]5C[C@@H](C(C)(C)C)[C@]36[C@@H](OC(=O)[C@@H]6O)O[C@]4(C(=O)O5)[C@@]12O` (some centres undefined), 5.38% (inactive).
`CCC(=O)O[C@]1(C(=O)CO)CC[C@H]2[C@@H]3CCC4=CC(=O)CC[C@]4(C)[C@H]3CC[C@@]21C`: the activity change, negative = inhibition was -9.17% (inactive).
`CCNC(=O)CCC(N)C(=O)O` (centres undefined): the activity change, negative = inhibition is 15.2% (inactive).
For `O=c1c2c(c1=O)N(CCP(=O)(O)O)CCCN2` the value was 4.23% (inactive); for `O=C(Nc1ccccc1)Nc1ccc(-c2ccc(C(=O)[C@@H]3CCC[C@@H]3C(=O)O)cc2)cc1`, 16.1% (inactive).
The same measure for `COC(=O)NC(C)CNc1nccc(-c2cn(C(C)C)nc2-c2cc(Cl)cc(NS(C)(=O)=O)c2F)n1` (centres undefined): -71.5% (active); for `Cc1cnc(Nc2ccc(N3CCN(C)CC3)cc2)nc1Nc1cccc(S(=O)(=O)NC(C)(C)C)c1`: -76.6% (active); for `CC(C)S(=O)(=O)NC[C@H](C)c1ccc(-c2ccc(CCNS(C)(=O)=O)cc2)cc1`: 8.52% (inactive).
With `c1ccc(-c2nc3ccccc3[nH]2)cc1`, the activity change, negative = inhibition was 279% (inactive).
For `Oc1cccc(-c2c3nc(c(-c4cccc(O)c4)c4ccc([nH]4)c(-c4cccc(O)c4)c4nc(c(-c5cccc(O)c5)c5ccc2[nH]5)C=C4)C=C3)c1` the value was 8.49% (inactive); for `O=C(O)Cc1ccc(OCCNC[C@H](O)c2ccccc2)cc1`, 15.6% (inactive) and 5.18% (inactive).
For `CC[C@H](CC#N)OC(=O)N[C@@H](C)c1cccc(NC(=O)Nc2ccc(-c3cnco3)c(OC)c2)c1` the value was -82% (active); for `CCOC(=O)c1cnc[nH]1`, 7.3% (inactive).
The same measure for `COc1cc2c(cc1OC)C(=O)OC2`: -0.409% (inactive); for `CC(C)=CCC[C@](C)(O)[C@H]1CC[C@]2(C)[C@@H]1[C@H](O)C[C@@H]1[C@@]3(C)CC[C@H](O)C(C)(C)[C@@H]3CC[C@]12C`: 27.9% (inactive).
As to `C[N+]1(C)C2CC(OC(=O)[C@@H](CO)c3ccccc3)CC1C1OC12` (some centres undefined), the activity change, negative = inhibition is 4.33% (inactive) and 10.7% (inactive).
For `N#C/C(=C/c1ccc(O)c(O)c1)C(=O)NCc1ccccc1` the value was 27.2% (inactive).
The same measure for `O=C(O)c1ccc(Nc2ncc3c(n2)-c2ccc(Cl)cc2C(c2c(F)cccc2F)=NC3)cc1`: -36.4% (inactive); for `CC[C@H](C)[C@H](NC(=O)[C@H](Cc1ccc(O)cc1)NC(=O)[C@@H](NC(=O)[C@H](CCCN=C(N)N)NC(=O)[C@@H](N)CC(=O)O)C(C)C)C(=O)N[C@@H](Cc1cnc[nH]1)C(=O)N1CCC[C@H]1C(=O)O`: 8.39% (inactive); for `CN1C(=O)C(F)=C[C@]2(C)[C@H]3CC[C@]4(C)[C@@H](C(=O)NCc5nc6ncccc6[nH]5)CC[C@H]4[C@@H]3CC[C@@H]12`: -1.27% (inactive).
With `CCc1nc(N)nc(N)c1-c1ccc(Cl)cc1`, the activity change, negative = inhibition is -89.2% (active) and -80% (active).
For `CC(C)(C)C(=O)OCOC(=O)[C@@H]1N2C(=O)[C@@H](N=CN3CCCCCC3)[C@H]2SC1(C)C` the value was 2.97% (inactive); for `O=C(O)Cc1csc(-c2ccc(Cl)cc2)n1`, 15.8% (inactive); for `O=C(CCCc1ccc(-c2ccccc2F)cc1)Nc1ccc(O)cc1`, -67.6% (inactive) and -60.5% (inactive).
Turning to `C[N+]1(C)[C@@H]2CC(OC(=O)C(O)(c3cccs3)c3cccs3)C[C@H]1[C@@H]1O[C@@H]12` (some centres undefined), the activity change, negative = inhibition was 13.9% (inactive).
For `CCN(CC)CCn1c(=O)c(Cc2ccc(OC)cc2)nc2ccccc21` the value was -5.78% (inactive); for `C=C1/C(=C\C=C2/CCC[C@]3(C)[C@@H]([C@H](C)/C=C/[C@H](C)C(C)(C)O)CC[C@@H]23)C[C@@H](O)C[C@@H]1O`, 13.5% (inactive); for `O=c1c(-c2cc(O)c(O)c(O)c2)coc2cc(O)c(O)c(O)c12`, 8.75% (inactive).
On to `O=C(Nc1ccccc1)C12CC1/C(=N\O)c1ccccc1O2` (centres undefined), for which the activity change, negative = inhibition is 7.7% (inactive) and 0.127% (inactive).
For `C=CC(=O)Nc1ccc(OC)cc1` the value was 7.75% (inactive); for `C[C@@H]1CC[C@H]2[C@@H](C)C(O)O[C@@H]3O[C@]4(C)CC[C@@H]1[C@]32OO4` (some centres undefined), -85.4% (active).
As to `c1ccc(-c2n[nH]c3c2oc2ccccc23)cc1`, the activity change, negative = inhibition was 129% (inactive) and 2.12% (inactive).
For `Nc1c2c(nc3ccccc13)CCCC2` the value was -1.53% (inactive) and -2.1% (inactive); for `CN=C(NC#N)Nc1ccc(C2=NNC(=O)CC2C)cc1` (centres undefined), 27% (inactive) and 4.42% (inactive).
For `CC(=O)c1cc2ccccc2oc1=O`, the activity change, negative = inhibition is -2.07% (inactive).
For `C#C[C@]1(OC(C)=O)CCC2C3CCC4=CC(=O)CC[C@@H]4C3CC[C@@]21C` (some centres undefined) the value was -79.9% (active) and -90.3% (active); for `CC(C)=CCC[C@](C)(O)[C@H]1CC[C@]2(C)[C@@H]1[C@H](O)C[C@@H]1[C@@]3(C)CC[C@H](O)C(C)(C)[C@@H]3[C@@H](O)C[C@]12C`, 8.14% (inactive); for `CC(=O)OCC(=O)[C@@]12OC(C)(C)O[C@@H]1CC1C3C[C@H](F)C4=CC(=O)C=C[C@]4(C)[C@@]3(F)[C@@H](O)C[C@@]12C` (some centres undefined), 8.91% (inactive) and 0.0222% (inactive).
As for `COc1ccccc1C1(O)CCN(CCCn2c3ccccc3c3ccccc32)CC1`, the activity change, negative = inhibition is -73.1% (active) and -52.5% (inactive).
`N[C@@H](CC(=O)Nc1ccc(Oc2cc(F)c(F)cc2Br)cc1)C(=O)O`: the activity change, negative = inhibition was 7.4% (inactive).
For `O=C(OC1C(OC(=O)c2cccnc2)C(OC(=O)c2cccnc2)C(OC(=O)c2cccnc2)C(OC(=O)c2cccnc2)C1OC(=O)c1cccnc1)c1cccnc1` (centres undefined), the activity change, negative = inhibition is -4.81% (inactive) and 13.2% (inactive).
With `O=C1Cc2c([nH]c3ccc(Br)cc23)-c2ccccc2N1`, the activity change, negative = inhibition was 406% (inactive) and -6.73% (inactive).
On to `CO[C@H]1CC(O[C@@H]2/C(C)=C/C[C@@H]3C[C@@H](C[C@]4(C=C[C@H](C)[C@@H](C5CCCCC5)O4)O3)OC(=O)[C@@H]3C=C(C)[C@@H](O)[C@H]4OC/C(=C\C=C\[C@@H]2C)[C@]43O)O[C@@H](C)C1O[C@H]1C[C@H](OC)[C@@H](O)[C@H](C)O1` (some centres undefined), for which the activity change, negative = inhibition was -62.7% (inactive).
The same measure for `C=C1CC[C@H](O)C/C1=C/C=C1\CCC[C@]2(C)[C@@H]([C@H](C)CCCC(C)C)CC[C@@H]12`: -78.3% (active).
As to `CC[C@H]1CN2CCc3cc(OC)c(OC)cc3C2C[C@@H]1CC1NCCc2cc(OC)c(OC)cc21` (some centres undefined), the activity change, negative = inhibition was -81.1% (active) and -96.6% (active).
With `O=C(/C=C/c1ccc(O)c(O)c1)O[C@@H]1C[C@](OC(=O)/C=C/c2ccc(O)c(O)c2)(C(=O)O)C[C@@H](O)[C@H]1O`, the activity change, negative = inhibition was 2.12% (inactive).
The same measure for `O=S(=O)(O)c1ccc(-c2c3nc(c(-c4ccc(S(=O)(=O)O)cc4)c4ccc([nH]4)c(-c4ccc(S(=O)(=O)O)cc4)c4nc(c(-c5ccc(S(=O)(=O)O)cc5)c5ccc2[nH]5)C=C4)C=C3)cc1`: -0.332% (inactive).
For `Fc1cccc(/C=N/N=C/c2cccc(F)c2)c1` the value was 8.5% (inactive) and 8.55% (inactive); for `COc1cc2ncnc(Nc3ccc(F)c(Cl)c3)c2cc1NC(=O)/C=C/CN1CCCCC1`, -80.3% (active).
